# Reference: PubChem BioAssay (NCATS)
# Results filed as inconclusive are left out. Unmarked numbers belong to inactive results. Active and inactive are the calls of the source. The call rests on the fitted dose curve; in most records, active means well fitted cell-killing curve with a large enough effect; inconclusive means small, poorly fitted or top-dose-only effect, or effect the other way; inactive means no such curve, though single readings can be large or run the other way.
# Experiment: Quantitative highthroughput screen to assess conditional lethalithy of SEM cells grown in Human Plasma-Like Medium with dialyzed fetal bovine serum (HPLM+ds) (AID 1963882); further: nearly all actives have a fitted effect of over 35% in size
# Details: SEM B-ALL cells in HPLM+ds, CellTiter-Glo viability, 48 h; series mostly up to 45.8 µM; viability: at the top concentration
# Description: Assay Provider: Jason Cantor Ph.D.
# Department of Biochemistry
# University of Wisconsin-Madison, Madison, WI, USA
# Chemical screening studies have identified drug sensitivities across hundreds of cancer cell lines but most putative therapeutics fail to translate. Discovery and development of drug candidates in models that more accurately reflect nutrient levels in human blood is a major challenge. Here we performed high-throughput screens in conventional versus Human Plasma-Like Medium (HPLM) to identify compounds that were "missed" when screening using the artificial culture condition. Sets of conditional anticancer compounds spanned phases of clinical development and included non-oncology drugs were assessed. […] We also traced conditional phenotypes for several chemotherapeutics to availability of HPLM-specific metabolites and confirmed others for compounds whose reported targets are encoded by nonessential genes. Our findings establish generalizable strategies for exploiting conditional lethality in HPLM to reveal therapeutic candidates and mechanisms of action in cancer cells.
# Described herein are the results of each viability screens against three cell lines: NOMO1 (an acute myeloid leukemia cell line); P12-Ichikawa (a T-cell acute lymphoblastic leukemia); and SEM (a B-cell ALL). Each assay was screened using 3 different cell culture media: homemade human plasma-Like medium with 10% dialyzed fetal bovine serum (HPLM+ds); RPMI1640 with 10% untreated FBS and 5mM glucose (RPMI+s); and RPMI1640 with 10% dialyzed fetal bovine serum and 5 mM glucose (RPMI+ds).
# PROTOCOL TABLE (as described by Inglese J, Shamu CE and Guy RK. 2007)
# SEQUENCE No. (e.g., 1, 2, 3, etc.); […] (e.g., Cells, Incubation, Reagent, etc.); VALUE and DESCRIPTION.
# 1; Cells; 5 uL; white, solid bottom 1536-well Greiner assay plate.
# 2; Compounds; 23 nL; Kalypsis pin tool (Wako USA) equipped with a 1536-well pin head to transfer to the assay plates.
# 3; Incubation; 48 hours; 37C incubation.
# 4; Reagent; 3 uL; CellTiter Glo (Promega).
# 5; Incubation; 5 min, room temperature
# 6; Detection; Luminescence, Viewlux PerkinElmer.
# NOTES (numbers refer to Sequence numbers above)
# 1. Briefly, 5 ul of cell reagent was dispensed using a Multidrop Combi Dispenser. The NOMO1 and SEM cells were plated at 500 cells/well and the P12-Ichikawa line at 1000 cells/well.
# 2. After seeding the cells, 23 nL of MIPE 4.1 library compounds (in DMSO) were added to each plate using a Kalypsys 1536 Pintool dispenser. Bortezomib at final concentration of […] and DMSO were added to each plate as positive and negative controls respectively. For each screen, MIPE 4.1 compounds were added over an eleven-point concentration range […] in 3-fold dilutions.
# 3. Each plate was covered with a stainless steel gasketed lid to prevent evaporation and incubated for 48 hour at 37C, 95% relative humidity, and 5% CO2.
# 4-5. Three microliter CellTilter-GloTM luminescent substrate mix (Promega) reagent was added to the assay plate and incubated at room temperature for 5 min.
# 6. The luminescence signal was measured using a ViewLux (PerkinElmer) multiplate reader with a 2 second exposure time per plate. Data for each compound were normalized as percent viability such that measurements for DMSO and the empty well controls in each plate were defined as 100% and 0%, respectively.
# Potency means the concentration at half of the fitted maximal effect.
SMILES,viability,Potency
CNC(=O)c1ccc2cc(C3(O)CCn4cncc43)ccc2c1 (stereo not given),107%,
COc1cc(F)c(C(C)C)cc1-c1ccc(C(F)(F)F)cc1CN1C(=O)O[C@H](c2cc(C(F)(F)F)cc(C(F)(F)F)c2)[C@@H]1C,97.7%,
CC(=O)c1cnc2ccc(-c3cc(Cl)c(O)c(Cl)c3)nc2c1NC1CCC(CN(C)C)CC1 (stereo not given),,74.1 nM (active)
CCCn1c(=O)c2[nH]c(-c3cnn(Cc4cccc(C(F)(F)F)c4)c3)nc2n(CC)c1=O,95%,
COCCCOc1ccnc(CS(=O)c2nc3ccccc3[nH]2)c1C (stereo not given),83.8%,
Nc1nc(Cl)nc2c1ncn2[C@H]1C[C@H](O)[C@@H](CO)O1,,105 nM (active)
Cc1ccccc1N1C(=O)c2cc(S(N)(=O)=O)c(Cl)cc2NC1C (stereo not given),96.6%,
Cc1cn([C@@H]2O[C@H](CO)[C@@H](O)[C@H]2F)c(=O)[nH]c1=O,88.1%,
CCc1c2c(nc3ccc(O)cc13)-c1cc3c(c(=O)n1C2)COC(=O)[C@]3(O)CC,,14.8 nM (active)
COc1ccc(-c2ccc3c(N4CCOCC4)nc(N4C[C@@H](C)O[C@@H](C)C4)nc3n2)cc1CO,,1480 nM (active)
CCOc1cc2ncc(C#N)c(Nc3ccc(OCc4ccccn4)c(Cl)c3)c2cc1NC(=O)C=CCN(C)C,,332 nM (active)
NC(=O)c1ncn([C@@H]2O[C@H](CO)[C@@H](O)[C@@H]2O)c1O,95.9%,
CN(C)C/C=C/C(=O)Nc1ccc(C(=O)Nc2cccc(Nc3ncc(Cl)c(-c4c[nH]c5ccccc45)n3)c2)cc1,,209 nM (active)
O=C(c1ccc(Nc2nccc(-c3cc4ccccc4s3)n2)cc1)N1CCC(N2CCCC2)CC1,,7430 nM (active)
Cc1cccc(-c2[nH]c(C(C)(C)C)nc2-c2ccc3nccnc3c2)n1,,23500 nM (active)
OC[C@@H](O)[C@@H](O)[C@H](O)[C@@H](O)CO,103%,
CN(C)C1CCN(C(=O)c2ccc(NC(=O)Nc3nc(N4CCOCC4)nc(N4CCOCC4)n3)cc2)CC1,,74.3 nM (active)
O=C(O)COCCN1CCN(C(c2ccccc2)c2ccc(Cl)cc2)CC1 (stereo not given),112%,
N#Cc1ccnc(Nc2cc(C3CCN(C4COC4)CC3)cc(N3CCC(F)(F)C3)n2)c1,,13200 nM (active)
Nc1nc2c(c(=O)[nH]1)N(C=O)[C@H](CNc1ccc(C(=O)N[C@@H](CCC(=O)O)C(=O)O)cc1)CN2,112%,

SMILES,viability,Potency
O=C(O)C=Cc1ccc(Cn2ccnc2)cc1,112%,
Nc1ncnc2c1nc(Cl)n2[C@@H]1O[C@H](CO)[C@@H](O)[C@@H]1O,,11800 nM (active)
CCCCN(CCCC)CCC(O)c1cc2c(Cl)cc(Cl)cc2c2cc(C(F)(F)F)ccc12 (stereo not given),100%,
c1cc(-c2cnn3cc(-c4ccc(OCCN5CCCCC5)cc4)cnc23)ccn1,32.6%,
COC(=O)[C@@H]1[C@H]2C[C@@H]3c4[nH]c5ccccc5c4CCN3C[C@@H]2CC[C@@H]1O,107%,
CS(=O)(=O)N(Cc1ccco1)CC(O)Cn1c2ccccc2c2ccccc21 (stereo not given),,18700 nM (active)
C=CC(=O)N1CCc2ccc(-n3c(=O)ccc4cnc5ccc(-c6cnn(C)c6)cc5c43)cc21,,3320 nM (active)
Clc1cccc(Cl)c1NC1=NCCN1,104%,
C[C@]1(CO)CN(c2cc(C(=O)Nc3ccc4c(c3)-c3c(c(C(N)=O)nn3-c3ccc(F)cc3)CC4)c(Cl)cn2)C[C@@]1(C)CO,,18700 nM (active)
CN(NC(=O)CC(=O)NN(C)C(=S)c1ccccc1)C(=S)c1ccccc1,,37.1 nM (active)
CC(C)c1nn(-c2c(Cl)cccc2Cl)c2nc(Cc3ccc(OCCO)cc3)[nH]c(=O)c12,,105 nM (active)
CC(C)NC[C@@H](C(=O)N1CCN(c2ncnc3c2[C@H](C)C[C@H]3O)CC1)c1ccc(Cl)cc1,,296 nM (active)
CS[C@H]1SC[C@@H]2C(=O)N(C)[C@H](C(C)C)C(=O)OC[C@H](NC(=O)c3cnc4ccccc4n3)C(=O)N[C@H](C)C(=O)N(C)[C@@H]1C(=O)N(C)[C@H](C(C)C)C(=O)OC[C@H](NC(=O)c1cnc3ccccc3n1)C(=O)N[C@H](C)C(=O)N2C,,3.7 nM (active)
Nc1ccn(C[C@@H](CO)OCP(=O)(O)O)c(=O)n1,91.9% [at 23.2 µM],
O=c1oc2c(O)c(O)cc3c(=O)oc4c(O)c(O)cc1c4c23,87.3%,
COc1ccc(C2CNC(=O)C2)cc1OC1CCCC1 (stereo not given),95.7%,
Cc1ccc(C(=O)N(CCCN)[C@@H](c2nc3cc(Cl)ccc3c(=O)n2Cc2ccccc2)C(C)C)cc1,,1.2 nM (active)
COc1ccccc1OCC(O)COC(N)=O (stereo not given),77.9%,
O=C(O)C(=O)Nc1cccc(C2=NN=N[N]2)c1,101%,
COc1cc2ncnc(Nc3cccc(Br)c3)c2cc1OC,85.9%,
